# In PubChem BioAssay AID488899 (Broad Institute, 2010):
# Out of some 330,000 compounds screened, about 2,800 (0.85%) were called active.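 Rule for the calls: active = mean inhibition across replicates of 60% or more, whatever share of single replicates reaches that level; inconclusive = some that reach 60%, reason not given; inactive = mean inhibition across replicates below 60%.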 Many of the other results were omitted from the sample, so actives are more common in it than they were.
# Test: inhibitors of MITF-dependent TRPM1 promoter reporter, primary screen, cell-based, SK-MEL-5, single point, luciferase (AID 488899)
# Conditions: SK-MEL-5 TRPM1 promoter luciferase, 24 h; at 12.5 µM; hits give high values
row,SMILES,inhibition
1,COc1ccc([N+](=O)[O-])cc1N(CC(O)Cn1nnc2ccccc21)S(=O)(=O)c1ccc(C)cc1 (centres undefined),-0.297% (inactive)
2,CCOc1ccc(-n2cnc3c(=O)[nH]c(N)nc32)cc1,-21.7% (inactive)
3,COc1ccc(CNC(=O)C[C@H]2C[C@H](C(=O)N3CCOCC3)[C@@]3(CCC4CCCC4)c4[nH]c5ccc(Cl)cc5c4CCN3C2=O)cc1OC,72.7% (active)
4,C=CCOc1ccc(/C=C2\SC(=S)N(CCC(=O)O)C2=O)cc1,78.2% (active)
5,O=[N+]([O-])c1cccc(C=NN=Cc2ccccc2O)c1,-42.5% (inactive)
6,N=C1C(c2nc3ccccc3s2)=C(O)CN1NC(=O)c1ccc([N+](=O)[O-])cc1,14.1% (inactive)
7,CC(C)CN1CC(C)C(=O)N(c2ccccc2)C1=S (centres undefined),-5.49% (inactive)
8,Cc1ccc(S(=O)(=O)N2CCN(C(=O)c3cc(S(=O)(=O)N4CCOCC4)ccc3F)CC2)cc1,3.63% (inactive)
9,Cc1nnc(NC(=O)c2ccc3nccnc3c2)s1,-45.1% (inactive)
10,CCOc1ccc(C(=O)NC(=S)Nc2ccc(N3CCOCC3)c(Cl)c2)cc1[N+](=O)[O-],6.29% (inactive)
11,CC(C)(C)c1ccc(Oc2ccc(N)cc2)cc1,91.7% (active)
12,CCOc1ncccc1C(=O)OCC(=O)c1c[nH]c2ccccc12,1.75% (inactive)
13,CC(NC(=O)c1ccccc1)C(=O)Nc1ccccc1 (centres undefined),-6.34% (inactive)
14,O=C(c1cccc(S(=O)(=O)N2CCCCCC2)c1)N1CCN(Cc2ccccc2)CC1,-3.86% (inactive)
15,C=CCc1cccc2cc(C(=O)NC3CCCC3)c(=O)oc12,-16% (inactive)
16,O=C(N/N=C/c1cccc(OCc2ccccc2)c1)c1ccc(Br)o1,4.51% (inactive)
17,CCOC(=O)C1=C(c2ccccc2)NC(=S)NC1c1ccc(Cl)cc1 (centres undefined),-19% (inactive)
18,COc1cc(NC(=O)c2cncc(-c3ccc(C#N)cc3)c2)cc(C(=O)Nc2cccc(C(F)(F)F)c2)c1,71.3% (active)
19,N/C(=N\S(=O)(=O)c1ccc(Cl)cc1)N1CCOCC1,1.47% (inactive)
20,CCn1c(/C=C/c2ccc([N+](=O)[O-])o2)nc2ccccc2c1=O,75.9% (active)
21,CC12CN3CCN(CC(C3)/C1=N\NC(=O)c1ccccc1N)C2,9.43% (inactive)
22,CCCCNC(=O)C(C)N(CCN(C)C)C(=O)CCCN1C(=O)NC(c2ccc(Cl)cc2)C(C(=O)OCc2ccccc2)=C1C (centres undefined),91.1% (active)
23,CCCCOc1ccc(C(=O)N/C(=C/C=C/c2ccccc2)C(=O)N2CCOCC2)cc1,0.224% (inactive)

row,SMILES,inhibition
1,CCN1C(=O)N[C@@H](c2ccccc2)C(C(=O)OC)=C1C,-9.9% (inactive)
2,CN1CCN(CCCNC(=O)c2ccc(/C=C3\Oc4ccccc4N(Cc4ccc(Cl)cc4)C3=O)cc2)CC1,96.1% (active)
3,O=c1[nH]c(NCCO)nnc1Cc1ccc(Cl)cc1,5.61% (inactive)
4,CCc1nc(Nc2ccc(NC(C)=O)cc2)c2oc3ccccc3c2n1,5.96% (inactive)
5,O=C(Nc1nc2ccc([N+](=O)[O-])cc2s1)c1ccc(S(=O)(=O)N2CCCc3ccccc32)cc1,75.6% (active)
6,O=C(NN=Cc1ccccc1O)NN=Cc1ccccc1O,22.9% (inactive)
7,O=C(Nc1c[nH]c(=O)[nH]c1=O)OCc1ccccc1,0.994% (inactive)
8,COc1ccc2sc(N(CCCN(C)C)C(=O)c3ccc(S(=O)(=O)N(C)C4CCCCC4)cc3)nc2c1,55.2% (inactive)
9,OC(COc1ccc(Br)cc1)CN1CCCC1 (centres undefined),-0.089% (inactive)
10,c1ccc(-c2ccc(OCCN3CCOCC3)cc2)cc1,-61.1% (inactive)
11,COc1cc(OC)cc(C(=O)NNC(=O)CCOc2ccccc2OC)c1,-4.37% (inactive)
12,CCOC(=O)c1ccccc1NC(=O)CSc1nc2c(sc(=S)n2CC)c(=O)[nH]1,-3.35% (inactive)
13,COc1ccc(NC(=O)/C(Cl)=C(/Cl)S(=O)Cc2ccc(C)cc2)cn1 (centres undefined),113% (active)
14,CC(=O)NC(CC(=O)Nc1nccs1)c1ccccc1 (centres undefined),-5.93% (inactive)
15,COC(=O)COc1ccc2c(=O)c(Oc3ccccc3Br)coc2c1,-0.261% (inactive)
16,CCN(C(=O)COC(=O)Cc1c(F)cccc1Cl)c1c(N)n(Cc2ccccc2)c(=O)[nH]c1=O,-2.14% (inactive)
17,COC(=O)Cc1[nH]n(-c2nc3ccccc3s2)c(=O)c1C(C)=Nc1ccc(OC)cc1,95.4% (active)
18,CCOC(=O)c1ccccc1OC(=O)Oc1ccccc1C(=O)OCC,24% (inactive)
19,CC1CCCN(CC(O)COCc2ccccc2)C1 (centres undefined),-13.7% (inactive)
20,O=C(CN1C(=O)c2ccccc2S1(=O)=O)NC1CCCCC1,4.83% (inactive)
21,COC(=O)Cn1cc(/C=C/[N+](=O)[O-])c2ccccc21,1.38% (inactive)
22,COc1ccc(C2=Nn3c(nnc3-c3ccccc3OC)SC2)cc1OC1CCCC1,65.9% (active)
23,Cc1ccc(C(=O)NC(=S)Nc2ccc3[nH]c(=O)[nH]c3c2)cc1C,3.06% (inactive)

row,SMILES,inhibition
1,C[C@@H](NC(=O)c1nc[nH]c1C(=O)N1CCN(C(=O)OC(C)(C)C)CC1)c1ccccc1,-1.66% (inactive)
2,CN(C)CCCN(C(=O)c1ccc(S(=O)(=O)N2CCCc3ccccc32)cc1)c1nc2ccc(F)cc2s1,70.8% (active)
3,Cc1csc(NC(=O)c2ccc(C)s2)n1,-57.3% (inactive)
4,O=C(COC(=O)c1cnccn1)Nc1ccc(Cl)cc1C(F)(F)F,8.53% (inactive)
5,CCCCCCCCn1c2c(c(=N)c3c1CCC3)CCCC2,77.2% (active)
6,O=C1C=C(NS(=O)(=O)c2ccccc2)C(=O)c2ccccc21,65.7% (active)
7,CCOC(=O)c1c(C)[nH]c(C(=O)NCCN2CCOCC2)c1C,8.7% (inactive)
8,Cc1ccsc1C(=O)OCC(=O)c1cc(C)n(CC2CCCO2)c1C (centres undefined),68% (active)
9,NN=C(NN=Cc1ccccc1)c1ccccc1,-40.6% (inactive)
10,O=C(CCl)N(Cc1cccc([N+](=O)[O-])c1)c1cccc(Cl)c1,66.2% (active)
11,CCN1C(=O)N[C@@H](c2ccccc2)[C@H](C(C)=O)[C@H]1C,2.98% (inactive)
12,O=C1Nc2cc(C(=O)N3CCC(N4CCCCC4)CC3)ccc2S/C1=C\c1ccccc1,88.1% (active)
13,CSCCC(NS(=O)(=O)c1ccc(C)cc1)C(=O)N(C)CC(=O)Nc1ccccc1Br (centres undefined),11.6% (inactive)
14,CC(C)Cn1c(CCC(=O)O)ccc1-c1cccs1,7.94% (inactive)
15,C=CCNc1nnc(SCC(=O)N2CCCCC2)c2ccccc12,11.5% (inactive)
16,O=C(/C=C/c1ccc([N+](=O)[O-])o1)NNC(=O)c1ccc(F)cc1,80.8% (active)
17,COc1cc(OC)cc(C(=O)N[C@H](C(=O)NNC(=O)c2ccc(Br)cc2)C(C)C)c1,13.3% (inactive)
18,Cc1csc(NC(=O)CSc2nnc(-c3cccnc3)o2)n1,-14.8% (inactive)
19,Cn1c(=O)c2c(nc(SCCNS(=O)(=O)c3ccccc3)n2C)n(C)c1=O,-8.94% (inactive)
20,COc1ccccc1-n1nnnc1SCC(=O)NC(=O)Cc1ccccc1,2.76% (inactive)
21,Cc1c(C)n(Cc2ccc(Cl)cc2)c2ccc(C(=O)NCCCN3CCOCC3)cc12,1.78% (inactive)
22,COc1ccc(C2NC(=O)C(=O)/C2=C(\O)c2ccc(Cl)cc2)cc1OC (centres undefined),-6.72% (inactive)
23,CCOc1cc(N2CCOCC2)c(OCC)cc1NC(=O)COc1cccc2cccnc12,83.8% (active)

row,SMILES,inhibition
1,COc1ccc(C(=O)NC2CC(C)(C)NC(C)(C)C2)cc1OC,1.95% (inactive)
2,NS(=O)(=O)c1ccccc1NC(=O)c1c(O)c2ccccc2[nH]c1=O,-57.1% (inactive)
3,CCN(C(=O)COC(=O)c1c(NC(C)=O)sc(C)c1C)C1CCS(=O)(=O)C1 (centres undefined),11% (inactive)
4,N#CCSc1nc(-c2ccccc2)nc2ccc(F)cc12,6.09% (inactive)
5,Oc1ccccc1CN1CCN(C(c2ccccc2)c2ccccc2)CC1,5.95% (inactive)
6,O=C(N/N=C/c1ccccn1)C12CC3CC(CC(C3)C1)C2,0.297% (inactive)
7,C=CCn1c(=S)[nH]c2scc(-c3ccco3)c2c1=O,1.55% (inactive)
8,COC(=O)Cc1nc2c(N)nc(N)nc2[nH]c1=O,3.9% (inactive)
9,CCN(CC)S(=O)(=O)c1ccc(N2CCCC2)c(NC(=O)c2ccc([N+](=O)[O-])o2)c1,88.5% (active)
10,O=S(=O)(NCCNS(=O)(=O)c1ccccc1)c1ccccc1,11.2% (inactive)
11,CC(=O)c1ccc(S(=O)(=O)N2CCN(c3nc4c(C)c(C)ccc4cc3C#N)CC2)cc1,3.2% (inactive)
12,Cc1cc2oc(=O)cc(CN3CCN(Cc4ccccc4)CC3)c2cc1C,-7.61% (inactive)
13,COc1ccc(-c2cc(=O)oc3cc(OC(C)C(=O)Nc4ccc(CN5CCOCC5)cc4)ccc23)cc1 (centres undefined),-4.64% (inactive)
14,Nc1c(Cl)cc(S(N)(=O)=O)cc1S(N)(=O)=O,-2.87% (inactive)
15,COC(=O)c1ccc(CN2CCC(CO)(Cc3ccc(OC)cc3)CC2)cc1,-13% (inactive)
16,Cc1ccc(S(=O)(=O)N(CC(=O)Nc2cccc([N+](=O)[O-])c2)Cc2ccc(Cl)cc2)cc1,15.8% (inactive)
17,COc1ccc(Cc2n[nH]c(=S)n2NC(=O)Nc2ccc(C)cc2)cc1,-46.7% (inactive)
18,O=C(Nc1ccc(-c2csc(Nc3cccc(C(F)(F)F)c3)n2)cc1)c1cccc(C(F)(F)F)c1,-14.9% (inactive)
19,CC(C)C(C(=O)NC1CCCCC1)N(CC1CCCO1)C(=O)CNS(=O)(=O)c1ccc(F)cc1 (centres undefined),10.3% (inactive)
20,Cc1ccc(-n2nc(N)c3c(=O)oc(N(C)C)nc32)cc1,-8.9% (inactive)
